Unmarked numbers belong to inactive results. Activity calls are given as the source filed them.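 The calls were made as follows, unless noted: active = mean inhibition above 46.5%, the solvent-only control mean plus 3 SD; inactive = the rest.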

Inhibition data for 40 compounds are collected here from PubChem BioAssay.

Nuclear receptor coactivator 2 (Homo sapiens), sequence (Q15596 whole entry, looked up, the tested form may be a part): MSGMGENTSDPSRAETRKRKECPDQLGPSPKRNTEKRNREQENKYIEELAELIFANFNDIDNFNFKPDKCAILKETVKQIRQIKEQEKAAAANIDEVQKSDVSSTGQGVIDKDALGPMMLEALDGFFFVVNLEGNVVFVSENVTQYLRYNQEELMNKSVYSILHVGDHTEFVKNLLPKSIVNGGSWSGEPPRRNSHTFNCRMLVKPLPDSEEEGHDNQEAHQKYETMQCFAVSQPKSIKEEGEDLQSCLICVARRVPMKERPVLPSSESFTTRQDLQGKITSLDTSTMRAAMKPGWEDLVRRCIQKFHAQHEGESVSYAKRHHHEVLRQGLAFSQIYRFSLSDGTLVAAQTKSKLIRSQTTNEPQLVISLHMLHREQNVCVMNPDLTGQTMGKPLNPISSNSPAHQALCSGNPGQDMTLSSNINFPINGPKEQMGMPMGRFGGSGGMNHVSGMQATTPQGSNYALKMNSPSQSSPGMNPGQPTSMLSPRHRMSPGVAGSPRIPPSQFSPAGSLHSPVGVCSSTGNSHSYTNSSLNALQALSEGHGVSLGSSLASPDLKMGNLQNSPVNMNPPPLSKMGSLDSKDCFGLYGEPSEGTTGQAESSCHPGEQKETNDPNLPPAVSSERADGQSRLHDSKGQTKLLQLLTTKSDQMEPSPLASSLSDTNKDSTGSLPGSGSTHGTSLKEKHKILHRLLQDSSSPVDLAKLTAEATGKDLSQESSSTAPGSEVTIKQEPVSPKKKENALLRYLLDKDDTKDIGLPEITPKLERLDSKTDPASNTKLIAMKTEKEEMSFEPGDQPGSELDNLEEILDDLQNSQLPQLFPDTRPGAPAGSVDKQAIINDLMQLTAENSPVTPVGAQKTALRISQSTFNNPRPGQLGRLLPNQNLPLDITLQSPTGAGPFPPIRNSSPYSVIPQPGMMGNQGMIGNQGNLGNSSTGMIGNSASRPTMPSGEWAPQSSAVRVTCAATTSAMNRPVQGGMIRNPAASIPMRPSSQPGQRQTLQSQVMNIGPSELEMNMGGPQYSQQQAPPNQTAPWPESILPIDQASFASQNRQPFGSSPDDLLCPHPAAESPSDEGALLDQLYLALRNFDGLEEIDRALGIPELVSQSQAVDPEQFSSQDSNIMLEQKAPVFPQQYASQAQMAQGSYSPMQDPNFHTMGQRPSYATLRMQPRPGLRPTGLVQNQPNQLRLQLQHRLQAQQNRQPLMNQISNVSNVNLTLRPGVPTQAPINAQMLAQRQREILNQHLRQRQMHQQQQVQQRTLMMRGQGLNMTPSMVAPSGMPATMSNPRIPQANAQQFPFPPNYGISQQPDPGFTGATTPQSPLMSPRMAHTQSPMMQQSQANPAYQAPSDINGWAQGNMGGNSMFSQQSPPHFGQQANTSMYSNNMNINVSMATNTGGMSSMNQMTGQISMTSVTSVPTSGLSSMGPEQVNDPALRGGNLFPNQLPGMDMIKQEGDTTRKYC

The first assay deals with transactivating tegument protein VP16 (Human herpesvirus 1). The assay can be described thus: compounds suppressing VP16-driven luciferase signal – cell-based, luminescence, single concentration, counter-screen for SRC2 inhibitor project (AID 652007; in the data active = inhibition above about 36%). The following applies: cell-based VP16 transactivation luciferase reporter, at 8.9 µM, active compounds read high. In general terms: A counterscreen serves to expose hits that act by an unwanted route or on another target.
One may read the inhibition as the relative decrease from the control value, in per cent. Turning to `CC(=O)c1ccc(-n2c(C)c(C(C)=O)c3cc(O)ccc32)cc1`, the inhibition was 2.74%.

Regarding `Nc1ncc([N+](=O)[O-])c(N2CCCCCC2)n1`, the inhibition was 4.49%. Still for that read-out and setting: next, `COCC(C)n1c(C)cc(C(=O)COC(=O)c2cccn2C)c1C` (centres undefined): 48.1% (active); `NC(=O)c1sc2nc3c(c(-c4cccs4)c2c1N)CCCCC3`: 7.38%; `COc1ccc(-c2cncnc2-c2ccc(OC)cc2O)cc1`: 14.3%.

Regarding `COc1ccc2ncn(-c3ccccc3)c2c1`, the inhibition is -12.1%. Same read-out and setting: next, `Cc1[nH]nc2ncc(C(=O)c3ccccc3O)cc12`: -2.08%; `Cc1c([N+](=O)[O-])c2ccc(O)cc2n1-c1ccccc1`: 2.8%. Turning to `CC1(Cc2cccc(F)c2)C(=O)Nc2ccc(-c3cccnc3)cc21` (centres undefined), the inhibition is 8.45%.

As for `O=C(NC1CCCCC1)C(c1cccnc1)N(C(=O)CCl)c1cccc(Cl)c1` (centres undefined), the inhibition is 39.6% (active). On the same count and under the same terms, next, `Cc1ccc(S(=O)(=O)c2ccc([N+](=O)[O-])cn2)cc1`: 13%. Still for that read-out and setting: next, `CCn1c2ccccc2c2cnc(N=CN(C)C)c(C#N)c21`: -28.4%; `COc1ccc(Nc2ccnc3ccccc23)cc1`: -20.9%; `COc1ccc(C2=Nn3c(nnc3-c3ccncc3)SC2)cc1`: 12.8%.

In the case of `COc1ccc(-n2c(C)c(C(C)=O)c3cc(O)ccc32)cc1`, the inhibition was -5.76%. With `Cc1ccc(OCC(=O)c2cc(C)n(Cc3cccs3)c2C)c([N+](=O)[O-])n1`, the inhibition is 10.7%. On the same count and under the same terms, next, `O=C(CCl)N1N=C(c2ccco2)CC1c1ccco1` (centres undefined): 36.6% (active).

As for `CC1(C)Cc2c(ccc3ccccc23)C(=O)N1`, the inhibition is -22.7%. The same measure, in the same setting: next, `OCCCNc1ncnc2scc(-c3ccc(Cl)cc3)c12`: 5.28%.

Turning to `Cc1ccccc1C(=O)N1CCN(c2ccc(NC(=O)c3ccc4c(c3)OCCO4)cc2)CC1`, the inhibition was 34.3%. Same read-out and setting: next, `C=C1C(=O)[C@@]23[C@H](O)C[C@@H]4C(C)(C)CC[C@H](O)[C@@]4(C)[C@@H]2CC[C@@H]1[C@H]3O`: 33.9%. The same measure, in the same setting: next, `N#CC(C#N)c1ccnc2ccccc12`: 4.65%; `CCCCN(c1ccccc1)c1ncnc(N)c1[N+](=O)[O-]`: 17.4%.

For `CCOC(=O)c1cccc2c1-c1ccccc1/C2=N/O`, the inhibition is -10.8%.

A further assay addresses Nuclear receptor coactivator 2 (Homo sapiens) (UniProt Q15596). The experiment in a line: inhibition of GAL4-SRC2 driven luciferase expression – cell-based, luminescence, HEK293, triplicate, confirmation (AID 652008).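 Also: 0% = DMSO-treated cells and 100% = Gossypol at 36 µM.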 The settings on record: HEK293 GAL4-SRC2 luciferase reporter, at 8.9 µM, active compounds read high.
`Cc1cc(C(=O)CN2C(=O)c3ccccc3S2(=O)=O)c(C)n1C(C)C`: the inhibition was 59.6% (active). On to `O=C(CCCN1C(=O)/C(=C/c2ccccc2Cl)SC1=S)NNC(=O)c1ccncc1`, for which the inhibition is 65.4% (active). Turning to `Cc1ccc2nc(C(F)(F)F)c(C#N)c(N)c2c1`, the inhibition is 50.1% (active). Still for that read-out and setting: next, `CCCC(=O)N1CCN(c2ccc(NC(=O)c3cc4ccccc4o3)cc2Cl)CC1`: 27.2%; `O=C(CCCN1C(=O)/C(=C/c2ccccc2Cl)SC1=S)NNC(=O)c1ccc(Cl)cc1Cl`: 92.4% (active); `c1cc2c(cc1C1=NNC(=NC3CC3)SC1)OCCO2`: 79.5% (active). `O=C1C=CC(=C(c2ccc(O)cc2)c2ccc(O)cc2)C=C1`: the inhibition was 27.1%. On to `CC1=C(C(=O)OCc2ccc3c(c2)OCO3)C(c2ccc(Cl)cc2)NC(=O)N1` (centres undefined), for which the inhibition is 46.3%. On the same count and under the same terms, next, `COc1ccc(-c2cc3nc(C)n(N)c(=O)c3s2)cc1`: 83.8% (active); `COc1ccc(-c2cc(=O)oc3c(C)c(O)ccc23)cc1`: 23.3%.

Regarding `O=C(CCl)N(C1CCCC1)C1CCS(=O)(=O)C1` (centres undefined), the inhibition was 63.6% (active).

Consider `O=[N+]([O-])c1ccc2ncnc(N3CCN(Cc4ccc5c(c4)OCO5)CC3)c2c1`, for which the inhibition was 54.2% (active). As for `CCOc1ccc(/C=C2\SC(=S)N(CCC(=O)O)C2=O)cc1`, the inhibition is 84.6% (active). For `CCCN(CC(=O)Nc1ccccc1C)C(=O)CCl`, the inhibition was 75.8% (active). On the same count and under the same terms, next, `Cc1nn(C(C)(C)C)c(C)c1/C=N/OC(=O)Nc1ccc(Cl)c(Cl)c1`: 82% (active); `C=CCN(CC=C)c1ncnc2[nH]ncc12`: 34.4%; `CC(=O)c1ccc(-n2c(C)c(C(C)=O)c3cc(O)ccc32)cc1`: 54.7% (active). The same measure, in the same setting: next, `Nc1ncc([N+](=O)[O-])c(N2CCCCCC2)n1`: 57.3% (active); `COCC(C)n1c(C)cc(C(=O)COC(=O)c2cccn2C)c1C` (centres undefined): 57.2% (active); `NC(=O)c1sc2nc3c(c(-c4cccs4)c2c1N)CCCCC3`: 60.3% (active). On to `COc1ccc(-c2cncnc2-c2ccc(OC)cc2O)cc1`, for which the inhibition was 42.5%. For the compound `COc1ccc2ncn(-c3ccccc3)c2c1`, the inhibition was 38.2%.

In the case of `Cc1[nH]nc2ncc(C(=O)c3ccccc3O)cc12`, the inhibition was 50.4% (active).

Consider `Cc1c([N+](=O)[O-])c2ccc(O)cc2n1-c1ccccc1`, for which the inhibition was 35.8%. Still for that read-out and setting: next, `CC1(Cc2cccc(F)c2)C(=O)Nc2ccc(-c3cccnc3)cc21` (centres undefined): 56% (active); `O=C(NC1CCCCC1)C(c1cccnc1)N(C(=O)CCl)c1cccc(Cl)c1` (centres undefined): 56.3% (active). The same measure, in the same setting: next, `Cc1ccc(S(=O)(=O)c2ccc([N+](=O)[O-])cn2)cc1`: 23.4%; `CCn1c2ccccc2c2cnc(N=CN(C)C)c(C#N)c21`: -0.33%. Still for that read-out and setting: next, `COc1ccc(Nc2ccnc3ccccc23)cc1`: 30%; `COc1ccc(C2=Nn3c(nnc3-c3ccncc3)SC2)cc1`: 39.8%; `COc1ccc(-n2c(C)c(C(C)=O)c3cc(O)ccc32)cc1`: 54% (active). As to `Cc1ccc(OCC(=O)c2cc(C)n(Cc3cccs3)c2C)c([N+](=O)[O-])n1`, the inhibition was 52.2% (active). Same read-out and setting: next, `O=C(CCl)N1N=C(c2ccco2)CC1c1ccco1` (centres undefined): 67.9% (active). Same read-out and setting: next, `CC1(C)Cc2c(ccc3ccccc23)C(=O)N1`: 32.1%; `OCCCNc1ncnc2scc(-c3ccc(Cl)cc3)c12`: 46.5% (active); `Cc1ccccc1C(=O)N1CCN(c2ccc(NC(=O)c3ccc4c(c3)OCCO4)cc2)CC1`: 45.5%. The same measure, in the same setting: next, `C=C1C(=O)[C@@]23[C@H](O)C[C@@H]4C(C)(C)CC[C@H](O)[C@@]4(C)[C@@H]2CC[C@@H]1[C@H]3O`: 66.4% (active). On to `N#CC(C#N)c1ccnc2ccccc12`, for which the inhibition is 36.4%. Same read-out and setting: next, `CCCCN(c1ccccc1)c1ncnc(N)c1[N+](=O)[O-]`: 44.7%. For the compound `CCOC(=O)c1cccc2c1-c1ccccc1/C2=N/O`, the inhibition was 24.9%.
